According to PubChem BioAssay (NCI):
This is part of a sample that, as a whole, favours compounds with a hit. Of some 83,000 tested, about 20% had one in any assay.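 Negative percent growth values reflect cell death: -40 means 40% of the cells present at the start died, and -100 means all died.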 Active and inactive are the calls of the source. The calls were made as follows: active = growth percent below 10; inactive = the rest.

What was measured:
Test in all cases: NCI-60 one-dose screen, 48 h (100 = growth as untreated, 0 = no growth, -100 = all killed)
NCI-H23 lung = conditions: 10 µM unless noted
NCI-H226 lung = conditions: 10 µM unless noted
NCI-H322M lung = conditions: 10 µM unless noted
HOP-62 NSCLC = conditions: 10 µM unless noted
NCI-H460 lung = conditions: 10 µM unless noted
A549/ATCC NSCLC = conditions: 10 µM unless noted
786-0 renal = conditions: 10 µM unless noted
COLO 205 colon = conditions: 10 µM unless noted
K-562 leukemia = conditions: 10 µM unless noted
MALME-3M melanoma = conditions: 10 µM unless noted
MDA-MB-231 breast = conditions: 10 µM unless noted
RXF 393 renal = conditions: 10 µM unless noted
SF-268 CNS = conditions: 10 µM unless noted
SF-295 CNS = conditions: 10 µM unless noted
SF-539 CNS = conditions: 10 µM unless noted
UACC-257 melanoma = conditions: 10 µM unless noted
M14 melanoma = conditions: 10 µM unless noted
DU-145 prostate = conditions: 10 µM unless noted
HOP-92 NSCLC = conditions: 10 µM
NCI-H522 lung = conditions: 10 µM

Measured: growth

O=C1C(Cl)=C(SC2=NCCN2)C(=O)c2ccccc21
inactive: NCI-H226 lung 91.7% | NCI-H322M lung 99.5% | HOP-62 NSCLC 98.8% | NCI-H460 lung 70% | A549/ATCC NSCLC 95.2% | 786-0 renal 99.2% | COLO 205 colon 111% | K-562 leukemia 65% | MDA-MB-231 breast 56.3% | RXF 393 renal 121% | SF-268 CNS 62.1% | SF-295 CNS 106% | SF-539 CNS 105% | UACC-257 melanoma 36.9%
active: NCI-H23 lung 2.92% | MALME-3M melanoma -50.3% | M14 melanoma 4.35%

CC(=O)Oc1cc2ccccc2cc1C(C)C
inactive: NCI-H23 lung 107% | NCI-H226 lung 101% | NCI-H322M lung 115% | HOP-62 NSCLC 104% | NCI-H460 lung 99% | 786-0 renal 101% | COLO 205 colon 112% | DU-145 prostate 126% | K-562 leukemia 117% | MALME-3M melanoma 111% | MDA-MB-231 breast 117% | RXF 393 renal 102% | SF-268 CNS 111% | SF-295 CNS 96.8% | SF-539 CNS 95% | M14 melanoma 106%

N#CC1=C(N2CCOCC2)NC2c3ccccc3Sc3ccccc3N2C1=N (stereo not given)
inactive: NCI-H23 lung 99% | NCI-H226 lung 94.5% | NCI-H322M lung 117% | HOP-62 NSCLC 78.3% | HOP-92 NSCLC 84.5% | NCI-H522 lung 83.6% | A549/ATCC NSCLC 103% | 786-0 renal 104% | COLO 205 colon 96.8% | DU-145 prostate 98.4% | K-562 leukemia 117% | MALME-3M melanoma 103% | MDA-MB-231 breast 98.7% | RXF 393 renal 90.7% | SF-268 CNS 91.8% | SF-295 CNS 116% | SF-539 CNS 89.7% | UACC-257 melanoma 108% | M14 melanoma 98.9%

CC1=C(C)C[C@]2(C(=O)O[C@H]3CCCC[C@@H]32)[S@](=O)C1
inactive: NCI-H23 lung 97.9% | NCI-H226 lung 109% | NCI-H322M lung 106% | HOP-62 NSCLC 106% | HOP-92 NSCLC 105% | NCI-H522 lung 82.9% | A549/ATCC NSCLC 96.5% | 786-0 renal 102% | COLO 205 colon 108% | DU-145 prostate 107% | K-562 leukemia 102% | MALME-3M melanoma 110% | MDA-MB-231 breast 125% | RXF 393 renal 112% | SF-268 CNS 96.4% | SF-295 CNS 106% | SF-539 CNS 114% | UACC-257 melanoma 97.7% | M14 melanoma 103%

COc1ccc(Oc2[nH]n(C3=Nc4ccccc4Sc4ccccc43)c(=O)c2C#N)cc1
inactive: NCI-H23 lung 95.7% | NCI-H226 lung 100% | NCI-H322M lung 125% | HOP-62 NSCLC 92.1% | HOP-92 NSCLC 74.2% | NCI-H522 lung 74.9% | A549/ATCC NSCLC 98.4% | 786-0 renal 104% | COLO 205 colon 111% | DU-145 prostate 104% | K-562 leukemia 125% | MALME-3M melanoma 169% | MDA-MB-231 breast 95.6% | RXF 393 renal 94.2% | SF-268 CNS 88.3% | SF-295 CNS 99.2% | SF-539 CNS 96.7% | UACC-257 melanoma 104%

CCN(CC)c1ccc2nc3ccc(N=Nc4ccc(O)cc4)cc3[n+](-c3ccccc3)c2c1
active: COLO 205 colon -6.39% | UACC-257 melanoma -1.57%
inactive: NCI-H23 lung 63.9% | NCI-H226 lung 98.1% | NCI-H322M lung 95.8% | HOP-62 NSCLC 52.5% | HOP-92 NSCLC 88.4% | NCI-H522 lung 37.2% | A549/ATCC NSCLC 35.9% | 786-0 renal 88.5% | DU-145 prostate 82.1% | K-562 leukemia 18.2% | MALME-3M melanoma 35.4% | MDA-MB-231 breast 20.9% | RXF 393 renal 30.6% | SF-268 CNS 81% | SF-295 CNS 66.8% | SF-539 CNS 89.5% | M14 melanoma 61.3%

C=CCNC(=S)NNc1ccc([N+](=O)[O-])cn1
inactive: NCI-H23 lung 93.5% | NCI-H226 lung 94.4% | NCI-H322M lung 89.7% | HOP-62 NSCLC 105% | HOP-92 NSCLC 98.1% | NCI-H522 lung 80.4% | A549/ATCC NSCLC 101% | 786-0 renal 105% | COLO 205 colon 110% | DU-145 prostate 104% | K-562 leukemia 94.3% | MALME-3M melanoma 79.6% | MDA-MB-231 breast 89.7% | RXF 393 renal 104% | SF-268 CNS 97.7% | SF-295 CNS 96.9% | SF-539 CNS 104% | UACC-257 melanoma 97.9% | M14 melanoma 96%

O=C(/C=C\c1ccc(NCc2ccc(C(=O)O)cc2)cc1)CCl
inactive: NCI-H23 lung 94.3% | NCI-H226 lung 111% | NCI-H322M lung 97% | HOP-62 NSCLC 75.1% | HOP-92 NSCLC 99.7% | A549/ATCC NSCLC 100% | 786-0 renal 90.4% | COLO 205 colon 78.6% | DU-145 prostate 112% | MALME-3M melanoma 88.8% | MDA-MB-231 breast 91.4% | RXF 393 renal 65.2% | SF-268 CNS 74% | SF-295 CNS 96.4% | SF-539 CNS 95% | UACC-257 melanoma 85.6% | M14 melanoma 90.7%
active: NCI-H522 lung -78.1% | K-562 leukemia 9.08%

CCCCCCCCCCN1CC2CCCCC2C1 (stereo not given)
inactive: NCI-H23 lung 82.2% | NCI-H226 lung 76% | NCI-H322M lung 99.7% | HOP-62 NSCLC 69.4% | HOP-92 NSCLC 56.4% | NCI-H522 lung 67.1% | A549/ATCC NSCLC 97.3% | 786-0 renal 86.6% | COLO 205 colon 61% | DU-145 prostate 69% | K-562 leukemia 24.4% | MALME-3M melanoma 108% | MDA-MB-231 breast 34.1% | RXF 393 renal 77.7% | SF-268 CNS 72.2% | SF-295 CNS 85.1% | SF-539 CNS 85.1% | UACC-257 melanoma 87.2% | M14 melanoma 73.3%
